What follows are targets tested with CN[C@@H]1C[C@H]2O[C@@](C)([C@@H]1OC)n1c3ccccc3c3c4c(c5c6ccccc6n2c5c31)C(=O)NC4 [staurosporine] (assay: log2 fold change of tryptic peptide abundance, ligand vs vehicle (limited proteolysis) (log2 ratio); higher = more trypsin-susceptible (destabilized)). Conditions: ligand concentration: 20 uM; sample: mouse liver crude lysate; replicate design: treated separately.

Sequence of UniProt Q60737 (Q60737 whole entry): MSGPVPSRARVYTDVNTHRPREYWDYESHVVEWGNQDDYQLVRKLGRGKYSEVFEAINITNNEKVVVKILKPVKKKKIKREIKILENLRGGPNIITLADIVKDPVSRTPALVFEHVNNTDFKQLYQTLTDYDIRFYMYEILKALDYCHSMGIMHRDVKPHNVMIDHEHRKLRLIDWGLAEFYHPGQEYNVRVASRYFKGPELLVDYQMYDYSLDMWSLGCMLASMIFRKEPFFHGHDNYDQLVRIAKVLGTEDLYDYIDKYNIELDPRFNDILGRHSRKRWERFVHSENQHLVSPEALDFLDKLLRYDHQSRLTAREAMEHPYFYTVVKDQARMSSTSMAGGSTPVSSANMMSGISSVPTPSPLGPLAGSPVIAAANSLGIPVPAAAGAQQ
Sequence of UniProt Q923T9 (Q923T9 whole entry): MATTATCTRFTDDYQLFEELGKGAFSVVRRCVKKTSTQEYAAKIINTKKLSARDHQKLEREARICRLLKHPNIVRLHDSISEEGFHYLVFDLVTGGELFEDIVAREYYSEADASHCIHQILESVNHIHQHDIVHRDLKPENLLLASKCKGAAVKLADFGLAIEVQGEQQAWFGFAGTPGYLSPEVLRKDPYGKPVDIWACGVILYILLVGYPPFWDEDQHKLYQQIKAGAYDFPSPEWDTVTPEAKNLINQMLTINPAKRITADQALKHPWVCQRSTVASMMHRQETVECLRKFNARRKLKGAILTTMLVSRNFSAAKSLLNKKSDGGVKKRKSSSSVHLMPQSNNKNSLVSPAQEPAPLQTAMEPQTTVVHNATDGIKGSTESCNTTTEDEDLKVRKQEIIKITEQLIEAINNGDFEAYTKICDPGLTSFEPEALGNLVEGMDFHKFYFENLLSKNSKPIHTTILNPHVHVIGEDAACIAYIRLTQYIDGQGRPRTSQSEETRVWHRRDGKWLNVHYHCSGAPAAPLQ
Sequence of UniProt Q8C4X2 (Q8C4X2 whole entry): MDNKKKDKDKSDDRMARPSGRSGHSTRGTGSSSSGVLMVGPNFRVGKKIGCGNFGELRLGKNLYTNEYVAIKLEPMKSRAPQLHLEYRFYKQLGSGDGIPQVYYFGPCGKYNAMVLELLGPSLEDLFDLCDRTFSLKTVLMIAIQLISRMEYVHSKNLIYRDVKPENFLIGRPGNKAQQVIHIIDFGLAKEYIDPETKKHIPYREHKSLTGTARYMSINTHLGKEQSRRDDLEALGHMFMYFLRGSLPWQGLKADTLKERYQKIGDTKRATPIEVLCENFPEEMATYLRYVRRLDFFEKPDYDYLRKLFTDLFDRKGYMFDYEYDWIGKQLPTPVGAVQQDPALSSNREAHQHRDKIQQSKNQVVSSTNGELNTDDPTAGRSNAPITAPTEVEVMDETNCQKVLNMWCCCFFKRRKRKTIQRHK
Sequence of UniProt Q62393 (Q62393 whole entry): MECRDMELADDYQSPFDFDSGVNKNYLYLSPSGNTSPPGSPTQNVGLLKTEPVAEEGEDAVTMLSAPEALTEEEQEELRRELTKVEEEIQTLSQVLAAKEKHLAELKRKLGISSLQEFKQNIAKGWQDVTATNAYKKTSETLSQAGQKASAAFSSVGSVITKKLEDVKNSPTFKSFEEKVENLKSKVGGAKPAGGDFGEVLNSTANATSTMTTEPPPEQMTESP
Sequence of UniProt Q8BTH8 (Q8BTH8 whole entry): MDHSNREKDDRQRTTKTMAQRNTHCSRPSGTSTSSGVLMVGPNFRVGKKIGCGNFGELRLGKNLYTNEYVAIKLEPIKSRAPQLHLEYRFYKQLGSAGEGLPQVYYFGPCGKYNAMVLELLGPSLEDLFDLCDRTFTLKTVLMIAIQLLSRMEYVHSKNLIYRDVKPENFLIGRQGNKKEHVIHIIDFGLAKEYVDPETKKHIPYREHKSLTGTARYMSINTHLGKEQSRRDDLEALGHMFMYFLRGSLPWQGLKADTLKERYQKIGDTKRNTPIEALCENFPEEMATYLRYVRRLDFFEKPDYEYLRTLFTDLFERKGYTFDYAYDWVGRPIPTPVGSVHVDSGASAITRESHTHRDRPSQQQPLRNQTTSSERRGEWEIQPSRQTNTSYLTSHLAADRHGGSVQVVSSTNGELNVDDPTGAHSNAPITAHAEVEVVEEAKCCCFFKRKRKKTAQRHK
Sequence of UniProt Q8CIE6 (Q8CIE6 whole entry): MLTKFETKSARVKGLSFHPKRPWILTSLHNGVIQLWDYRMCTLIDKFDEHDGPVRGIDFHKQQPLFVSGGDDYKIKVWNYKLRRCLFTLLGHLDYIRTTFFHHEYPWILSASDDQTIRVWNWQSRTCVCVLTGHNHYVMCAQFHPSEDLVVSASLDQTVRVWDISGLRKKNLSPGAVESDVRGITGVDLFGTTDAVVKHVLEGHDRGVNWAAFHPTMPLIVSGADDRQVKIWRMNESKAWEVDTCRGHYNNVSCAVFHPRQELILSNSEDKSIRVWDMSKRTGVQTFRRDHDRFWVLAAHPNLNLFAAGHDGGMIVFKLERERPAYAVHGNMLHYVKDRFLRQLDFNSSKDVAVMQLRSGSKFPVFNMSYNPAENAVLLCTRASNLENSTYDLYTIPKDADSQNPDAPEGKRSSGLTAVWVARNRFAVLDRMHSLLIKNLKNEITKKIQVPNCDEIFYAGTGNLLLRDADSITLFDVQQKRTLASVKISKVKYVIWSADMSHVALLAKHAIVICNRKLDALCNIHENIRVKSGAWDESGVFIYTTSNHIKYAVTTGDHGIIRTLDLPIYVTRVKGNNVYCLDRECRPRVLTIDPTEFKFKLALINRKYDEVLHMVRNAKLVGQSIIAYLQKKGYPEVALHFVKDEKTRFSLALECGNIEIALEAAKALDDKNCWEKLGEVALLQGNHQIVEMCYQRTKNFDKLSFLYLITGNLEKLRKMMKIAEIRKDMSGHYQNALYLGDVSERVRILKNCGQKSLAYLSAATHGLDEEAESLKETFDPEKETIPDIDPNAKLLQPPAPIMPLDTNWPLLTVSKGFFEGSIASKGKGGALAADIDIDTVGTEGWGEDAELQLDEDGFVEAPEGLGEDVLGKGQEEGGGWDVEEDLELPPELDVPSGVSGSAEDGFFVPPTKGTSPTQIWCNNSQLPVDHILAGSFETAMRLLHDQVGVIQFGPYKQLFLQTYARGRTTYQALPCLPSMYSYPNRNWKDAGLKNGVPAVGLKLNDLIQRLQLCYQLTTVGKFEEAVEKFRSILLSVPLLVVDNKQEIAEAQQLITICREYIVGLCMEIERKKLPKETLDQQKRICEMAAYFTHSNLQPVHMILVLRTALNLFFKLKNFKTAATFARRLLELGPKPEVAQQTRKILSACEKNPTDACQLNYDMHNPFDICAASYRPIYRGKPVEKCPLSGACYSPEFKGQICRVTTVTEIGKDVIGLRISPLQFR
Sequence of UniProt Q9QZ05 (Q9QZ05 whole entry): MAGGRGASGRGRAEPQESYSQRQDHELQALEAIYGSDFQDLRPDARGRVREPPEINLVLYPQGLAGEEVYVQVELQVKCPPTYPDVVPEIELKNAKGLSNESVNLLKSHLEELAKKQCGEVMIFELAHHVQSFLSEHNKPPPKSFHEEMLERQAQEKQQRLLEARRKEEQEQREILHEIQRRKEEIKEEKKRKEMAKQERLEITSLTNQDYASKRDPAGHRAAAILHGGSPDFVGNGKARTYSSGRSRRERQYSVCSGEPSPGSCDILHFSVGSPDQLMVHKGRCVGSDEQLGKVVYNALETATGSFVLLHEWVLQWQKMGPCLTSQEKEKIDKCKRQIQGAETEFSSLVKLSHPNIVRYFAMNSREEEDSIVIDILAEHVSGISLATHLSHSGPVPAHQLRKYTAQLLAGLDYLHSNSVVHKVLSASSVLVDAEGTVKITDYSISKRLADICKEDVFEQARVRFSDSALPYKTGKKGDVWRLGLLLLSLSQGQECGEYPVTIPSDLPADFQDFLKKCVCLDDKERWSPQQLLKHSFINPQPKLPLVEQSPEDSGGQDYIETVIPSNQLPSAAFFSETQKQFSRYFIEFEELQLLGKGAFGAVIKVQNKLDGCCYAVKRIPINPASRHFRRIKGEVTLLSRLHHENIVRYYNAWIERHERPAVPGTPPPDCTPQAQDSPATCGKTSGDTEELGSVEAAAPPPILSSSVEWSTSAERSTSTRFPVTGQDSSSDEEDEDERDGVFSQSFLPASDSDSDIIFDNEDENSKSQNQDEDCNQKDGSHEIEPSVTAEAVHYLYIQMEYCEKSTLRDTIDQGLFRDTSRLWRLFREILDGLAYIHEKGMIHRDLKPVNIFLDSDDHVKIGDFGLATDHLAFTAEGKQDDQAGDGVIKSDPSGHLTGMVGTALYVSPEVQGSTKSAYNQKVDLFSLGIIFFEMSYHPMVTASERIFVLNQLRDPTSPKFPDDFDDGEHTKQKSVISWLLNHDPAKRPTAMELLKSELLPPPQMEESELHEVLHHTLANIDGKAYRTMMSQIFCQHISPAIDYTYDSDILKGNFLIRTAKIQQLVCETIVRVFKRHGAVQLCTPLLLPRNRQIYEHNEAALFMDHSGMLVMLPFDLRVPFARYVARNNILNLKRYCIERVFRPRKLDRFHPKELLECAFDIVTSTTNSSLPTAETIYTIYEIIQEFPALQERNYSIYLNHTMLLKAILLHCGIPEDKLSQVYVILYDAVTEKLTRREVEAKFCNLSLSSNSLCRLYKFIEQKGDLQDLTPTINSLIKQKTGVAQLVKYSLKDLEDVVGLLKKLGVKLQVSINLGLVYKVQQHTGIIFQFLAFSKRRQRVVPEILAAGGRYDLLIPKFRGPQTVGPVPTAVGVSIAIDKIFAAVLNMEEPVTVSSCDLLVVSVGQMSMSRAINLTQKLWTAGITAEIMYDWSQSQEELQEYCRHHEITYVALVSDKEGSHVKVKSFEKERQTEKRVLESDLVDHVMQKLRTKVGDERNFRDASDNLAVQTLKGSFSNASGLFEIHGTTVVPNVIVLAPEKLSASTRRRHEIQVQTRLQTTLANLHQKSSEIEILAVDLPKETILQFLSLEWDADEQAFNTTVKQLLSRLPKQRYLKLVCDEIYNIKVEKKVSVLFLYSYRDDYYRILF

Target | log2 fold change
UniProt Q9QZ05 (peptide sequence: DLKPVNIFLDSDDHVK, peptide start residue: 846) | -1.48
UniProt P54823 (peptide sequence: LDLKKDNIQAMVIVPTR, peptide start residue: 158) | 1.16
UniProt P22907 (peptide sequence: ELENALEKNEVDLVVHSLK, peptide start residue: 80) | -0.802
UniProt Q8VDM4 (peptide sequence: SETELKDTYAR, peptide start residue: 546) | -1.29
UniProt Q9D517 (peptide sequence: GLPPLKYHLLPR, peptide start residue: 196) | 0.633
UniProt Q8C4X2 (peptide sequence: DVKPENFLIGRPGNK, peptide start residue: 162) | -1.22
UniProt P37172 (peptide sequence: GSWQGENVAVK, peptide start residue: 225) | -2.41
UniProt Q9Z1M4 (peptide sequence: IGPHCFELLSVLGK, peptide start residue: 62) | -0.47
UniProt Q62393 (peptide sequence: GWQDVTATNAYK, peptide start residue: 125) | 0.581
UniProt Q8CIE6 (peptide sequence: VTTVTEIGKDVIGLR, peptide start residue: 1203) | -0.699
UniProt Q66GT5 (peptide sequence: IDHTVLLGALPLK, peptide start residue: 41) | 0.379
UniProt Q8BTH8 (peptide sequence: GSLPWQGLK, peptide start residue: 245) | -0.593
UniProt Q60737 (peptide sequence: VYTDVNTHRPR, peptide start residue: 11) | 0.264
UniProt O70503 (peptide sequence: IQKPTLDKPSAETFVK, peptide start residue: 242) | 0.192
UniProt O70318 (peptide sequence: RVTPLPFQPQASSHETLNVVEEK, peptide start residue: 654) | -0.88
UniProt Q9DC28 (peptide sequence: FDDKPDYSYLR, peptide start residue: 260) | -0.751
UniProt Q8R1Q8 (peptide sequence: NIDLVYK, peptide start residue: 292) | 0.28
UniProt O89023 (peptide sequence: VNTEFMK, peptide start residue: 339) | -0.234
UniProt P14685 (peptide sequence: ISLADIAQK, peptide start residue: 413) | -0.355
UniProt P70236 (peptide sequence: ADDLEPIVELGR, peptide start residue: 50) | -2.01
UniProt Q8C9S4 (peptide sequence: QEIEHLK, peptide start residue: 574) | -1.24
UniProt Q4LDG0 (peptide sequence: NQPFLGYR, peptide start residue: 501) | 0.345
UniProt O55047 (peptide sequence: YLLLHLLGR, peptide start residue: 408) | -1.75
UniProt Q923T9 (peptide sequence: GAILTTMLVSR, peptide start residue: 302) | -0.876
UniProt Q9ERK4 (peptide sequence: LLQAFLER, peptide start residue: 707) | 0.291
UniProt Q9D8V0 (peptide sequence: SSSDMPETITSR, peptide start residue: 62) | -1.22
